Cycloheximide cs: counter-screen for Shiga toxin inhibitors: cycloheximide protein synthesis inhibition; cell reporter, cycloheximide protein synthesis inhibition counterscreen; max response, %; actives 12% (n = 300,000); AID 2314; in the data active = max response mostly above about 13%, no sharp cut-off; inactive = mostly below about 14%; also: read at 38.3 µM for the half of the compounds with a filed dose; 0% is about no effect
NS1 inh: blocks influenza NS1 protein function | Potency, µM (titrated, usually from 46.1 µM), inactives show at the highest dose activity, positive = more growth | actives 0.4% (n = 270,000) | AID 2326; calls by dose curve; also: potency is read from the fitted curve at half-maximal effect; actives are rising curves; nearly all actives have a fitted effect of over 50% in size
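Compounds were scored for reversing the slow growth caused by influenza A NS1 in S. cerevisiae, measured by optical density at 600 nm. Assay medium contained 2% galactose at pH 6.0; NS1-free yeast of the same strain were the positive control.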
Giardia FBPA inh-1: blocks Giardia fructose-bisphosphate aldolase activity. actives 0.71% (n = 290,000). purified Giardia FBPA. A8B2U2. Potency, µM (titrated, usually from 59.6 µM), inactives show top-dose activity, negative = inhibition, hits mostly inhibitors; also: potency is read from the fitted curve at half-maximal effect; % is scaled to controls: 0 for no effect and ±100 for the full control effect; nearly all actives have a fitted effect of over 55% in size
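40 nM FBPA preincubated 10 min at RT with compound (up to 57.5 uM final), then substrate plus GAPDH/TPI/NAD/arsenate coupling and diaphorase/resazurin added. Fluorescence read after 20 min at RT, 525/598 nm.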
Shiga inhibitor: inhibitors of Shiga toxin in Vero cells; Vero cells, Shiga toxin protein synthesis inhibition reporter; actives 9.2% (n = 290,000); AID 2315; inhibition, % at 38.7 µM; in the data active = inhibition mostly above about 28%, no sharp cut-off; inactive = mostly below about 43%; also: 0% is about no effect
LmPK inhibitor: inhibitors of Leishmania mexicana pyruvate kinase | AID 1721 | Q27686 | actives 0.37% (n = 290,000) | purified LmPK, Kinase-Glo ATP luminescence, 1 h | Potency, µM (series often up to 57.5 µM), without a hit: top-dose activity change, negative = inhibition, hits mostly inhibitors; also: potency is read from the fitted curve at half-maximal effect; % is scaled to controls: 0 for no effect and ±100 for the full control effect
Target sequence (Q27686 whole entry, looked up): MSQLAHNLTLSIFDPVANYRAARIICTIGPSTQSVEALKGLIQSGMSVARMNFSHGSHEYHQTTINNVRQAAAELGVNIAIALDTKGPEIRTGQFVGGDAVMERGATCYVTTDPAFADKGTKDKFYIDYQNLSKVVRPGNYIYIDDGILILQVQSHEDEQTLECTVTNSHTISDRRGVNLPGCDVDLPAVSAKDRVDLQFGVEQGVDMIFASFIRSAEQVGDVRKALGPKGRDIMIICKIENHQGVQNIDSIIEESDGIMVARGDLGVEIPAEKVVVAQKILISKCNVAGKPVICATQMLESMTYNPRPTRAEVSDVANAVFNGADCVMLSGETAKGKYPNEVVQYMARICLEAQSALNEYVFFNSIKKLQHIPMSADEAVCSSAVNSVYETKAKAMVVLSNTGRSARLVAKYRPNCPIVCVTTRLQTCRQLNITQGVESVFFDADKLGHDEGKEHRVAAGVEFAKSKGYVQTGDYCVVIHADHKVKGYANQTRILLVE
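Purified LmPK (0.1 nM) converted ADP (0.1 mM) to ATP with PEP (0.5 mM) in imidazole buffer pH 7.2 with KCl and MgCl2, 1 h at room temperature. ATP was read by Kinase-Glo luminescence; data normalized to uninhibited and no-enzyme controls.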
Giardia growth: Giardia lamblia growth inhibition | Giardia lamblia trophozoite growth inhibition | Potency, µM (highest dose often 57.5 µM), without a hit: at the highest dose activity change, negative = inhibition, usual class: inhibitors | AID 2785 | shares compounds with Giardia FBPA inh-1 | actives 5% (n = 1,500);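 also: potency is read from the fitted curve at half-maximal effect; trophozoites exposed to compound for 48 h at 37 °C; % is scaled to controls: 0 for no effect and ±100 for the full control effect; nearly all actives have a fitted effect of over 70% in size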
Mammal cell tox: counter-screen for Giardia aldolase inhibitors: mammalian cell toxicity; shares compounds with Giardia FBPA inh-1; mammalian cell viability counter-screen, qHTS; Potency, µM (titrated, usually from 57.5 µM), without a hit: at the highest dose viability change, negative = toxicity, most hits filed as inhibitors; actives 4% (n = 1,500); AID 2786;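 also: Chinese hamster ovary cells used as mammalian cytotoxicity surrogate; viability measured as cellular ATP by luminescence; potency is read from the fitted curve at half-maximal effect; compound exposure lasted 48 h before reading; % is scaled to controls: 0 for no effect and ±100 for the full control effect; nearly all actives have a fitted effect of over 60% in size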
Giardia FBPA inh-2: confirmation of Giardia fructose-bisphosphate aldolase inhibitors; shares compounds with Giardia FBPA inh-1; purified Giardia aldolase enzyme activity, qHTS; Potency, µM (titrated, usually from 57.5 µM), for inactives: at the top dose activity change, negative = inhibition, most hits filed as inhibitors; actives 5% (n = 1,500); also: potency is read from the fitted curve at half-maximal effect; % is scaled to controls: 0 for no effect and ±100 for the full control effect; nearly all actives have a fitted effect of over 45% in size
Rabbit aldolase: selectivity test for Giardia aldolase inhibitors: rabbit aldolase; shares compounds with Giardia FBPA inh-1; Rabbit muscle FBPA enzyme inhibition, selectivity counter-screen; Potency, µM (top dose mostly 57.5 µM), for inactives: at the highest dose activity, negative = inhibition, most hits filed as inhibitors; actives 4% (n = 1,500); also: potency is read from the fitted curve at half-maximal effect; % is scaled to controls: 0 for no effect and ±100 for the full control effect; nearly all actives have a fitted effect of over 60% in size
GAPDH counter: GAPDH inhibition flagged for Giardia aldolase hits; shares compounds with Giardia FBPA inh-1; GAPDH coupling enzyme counterscreen, biochemical, qHTS; Potency, µM (series often up to 57.5 µM), for the others: at the highest dose activity change, negative = inhibition, hits mostly inhibitors; actives 6% (n = 1,500); also: potency is read from the fitted curve at half-maximal effect; % is scaled to controls: 0 for no effect and ±100 for the full control effect; nearly all actives have a fitted effect of over 55% in size
* hit, by the source's call; ? = inconclusive; . = no result shown. This is a sample that favours compounds with a hit; in the whole collection about 14% have one here. Unless noted, calls follow the shape of the dose curve; as a rule, active = well fitted curve in the direction sought with a large enough effect; inconclusive = small, poorly fitted or top-dose-only effect, or another doubt; inactive = no such curve, though single readings can be large; an effect the other way counts as inactive or inconclusive.

SMILES	Cycloheximide cs	NS1 inh	Giardia FBPA inh-1	Shiga inhibitor	LmPK inhibitor	others
O=c1c2[nH]cnc2n(-c2cccc(F)c2)c(=O)n1Cc1ccccc1	5.6	0.2%	?	-15.9	-0.5%
CC/C(=N\NC(=O)c1nnn(-c2nonc2N)c1CN(C)c1ccccc1)c1ccccc1	-1.5	19.5%	-24.5%	12.6	-6.8%
C/C(=N\Nc1ccc2nncn2n1)c1ccccn1	-2.0	-67.6%	7.92µM*	8.0	-10.0%	Giardia growth=?;Mammal cell tox=?;Giardia FBPA inh-2=-0.9%;Rabbit aldolase=4.5%;GAPDH counter=?
COC(=O)c1[nH]c2ccc(Br)cc2c1NC(=O)CN1CCCc2ccccc21	0.9	29.0%	-8.9%	13.7	-0.9%
CSCC[C@H](NC(=O)[C@@H]1Cc2ccccc2CN1)C(=O)NC(C)c1ccccc1 (stereo partly specified)	8.3	-3.3%	?	8.3	-1.4%

Source: PubChem BioAssay (National Center for Advancing Translational Sciences (NCATS))
